# Source: PMC4336329 (PLoS ONE, 2015)
# About 14,000 (4.5%) of roughly 310,000 compounds showed an effect of 50% or more. Effects have a minus sign here. The entries come from a sample that favours strong results as a whole.
# Biological target: human ether-à-go-go-related gene (hERG) potassium channel (human, UniProt Q12809)
# Experiment: primary screen, population patch clamp on CHO cells stably expressing hERG; higher = less effect of the substance
# 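Further: peak tail current of the secondary pulse compared with the same well before compound.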
# Chain of human ether-à-go-go-related gene (hERG) potassium channel (Q12809 whole entry, looked up): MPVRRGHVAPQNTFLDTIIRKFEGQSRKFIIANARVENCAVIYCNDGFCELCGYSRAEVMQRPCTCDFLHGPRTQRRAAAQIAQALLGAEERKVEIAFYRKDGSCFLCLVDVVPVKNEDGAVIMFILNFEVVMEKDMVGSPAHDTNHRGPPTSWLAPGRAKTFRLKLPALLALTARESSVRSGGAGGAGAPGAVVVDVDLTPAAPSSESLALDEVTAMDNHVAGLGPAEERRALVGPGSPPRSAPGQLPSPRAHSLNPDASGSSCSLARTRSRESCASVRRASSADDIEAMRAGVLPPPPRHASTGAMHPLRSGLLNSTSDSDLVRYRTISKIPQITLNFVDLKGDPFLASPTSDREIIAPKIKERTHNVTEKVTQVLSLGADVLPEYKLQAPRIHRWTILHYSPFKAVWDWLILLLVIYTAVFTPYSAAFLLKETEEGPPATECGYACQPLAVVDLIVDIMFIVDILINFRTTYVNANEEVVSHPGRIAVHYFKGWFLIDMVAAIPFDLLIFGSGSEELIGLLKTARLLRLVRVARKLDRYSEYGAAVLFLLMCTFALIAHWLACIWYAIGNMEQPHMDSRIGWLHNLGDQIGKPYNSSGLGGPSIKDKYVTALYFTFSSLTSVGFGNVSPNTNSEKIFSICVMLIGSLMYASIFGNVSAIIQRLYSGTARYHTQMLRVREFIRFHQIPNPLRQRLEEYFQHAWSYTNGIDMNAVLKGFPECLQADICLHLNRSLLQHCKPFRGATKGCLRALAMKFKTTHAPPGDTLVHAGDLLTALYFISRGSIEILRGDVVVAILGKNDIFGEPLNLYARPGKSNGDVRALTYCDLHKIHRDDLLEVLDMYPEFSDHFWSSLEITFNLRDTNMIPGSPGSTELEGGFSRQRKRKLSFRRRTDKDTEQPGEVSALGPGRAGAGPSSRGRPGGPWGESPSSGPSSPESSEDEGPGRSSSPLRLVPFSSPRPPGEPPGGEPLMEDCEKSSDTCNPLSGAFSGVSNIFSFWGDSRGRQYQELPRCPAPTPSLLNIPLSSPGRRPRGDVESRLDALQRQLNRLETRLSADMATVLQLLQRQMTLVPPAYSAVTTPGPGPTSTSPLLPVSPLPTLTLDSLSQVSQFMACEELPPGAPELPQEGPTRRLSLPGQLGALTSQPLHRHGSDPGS
row,Compound,"hERG current change (%, negative = inhibition) at 10uM"
1,CCN(CC)S(=O)(=O)c1ccc(OC)c(NC(=O)c2cccc(C)c2[N+](=O)[O-])c1,-14.5%
2,CCN(CC(=O)NC(=O)NC1CCCCC1)Cc1nc2ccccc2c(=O)[nH]1,-8.1%
3,Clc1ccc(CNc2nc(CN3CCOCC3)nc3scc(-c4ccccc4)c23)cc1,-9.73%
4,N#CCCn1[nH]c(-c2ccccc2)cc1=O,5.16%
5,OC(CN1CCN(c2ccccc2Cl)CC1)c1ccccc1 (stereo not shown),-42.3%
6,O=C(Cc1ccccc1)NCC(=O)N/N=C/c1ccc(C(=O)O)cc1,12.3%
7,COc1ccc(C2=NN(C(=O)c3ccco3)C(c3ccco3)C2)cc1OC (stereo not shown),7.24%
8,COc1cccc(CC(=O)N2CCCC(CO)(Cc3ccc(F)cc3F)C2)c1 (stereo not shown),-0.432%
9,O=CN1CCN(C(=O)CN2C(=O)c3ccccc3C2=O)CC1,10.5%
10,COC(=O)CSc1nc(C)c(Oc2ccccc2)c(=O)[nH]1,11.6%
11,O=C(NCCc1cn2ccccc2n1)c1ccc(Br)o1,-28.9%
12,COC(CNC(=O)[C@H](CSCc1ccccc1)N1Cc2ccccc2C1=O)OC,-3.49%
13,O=C(CCNS(=O)(=O)c1ccc(Br)cc1)NC1CCN(Cc2ccccc2)CC1,-61.9%
14,CC(Cc1ccc(Cl)cc1)N1CCC(n2nccc2NC(=O)C2CCCC2)CC1 (stereo not shown),-76.3%
15,CCN(C(=O)C(C)OC(=O)CCCNC(=O)c1ccc(Cl)cc1)c1ccccc1 (stereo not shown),-25.1%
16,COC(=O)c1ccc(C)c(NC(=O)C(CCSC)NC(=O)c2cc(OC)c(OC)c(OC)c2)c1 (stereo not shown),13.6%
17,O=C(O)COCC(=O)N1CCc2c([nH]c3ccccc23)C1C(F)(F)F (stereo not shown),2.14%
18,COc1ccc(NC(=O)CCC(=O)Nc2cc(OC)c(NC(=O)c3ccco3)cc2OC)c(OC)c1,20.4%
19,COc1cccc(CNc2ncc(-c3ccccc3)n2C)c1,-35.6%
20,CCc1noc(C)c1C(=O)Nc1nc(-c2ccccc2)cs1,-32.6%
21,O=C(COc1ccc(Br)cc1Cl)NC(=S)N1CCc2ccccc21,21.7%
22,CN1CCN(C(=O)/C(=C/c2ccc([N+](=O)[O-])cc2)NC(=O)c2ccccc2)CC1,-81.5%

row,Compound,"hERG current change (%, negative = inhibition) at 10uM"
1,CCN(CC(=O)Nc1c(F)cccc1F)C(=O)CSc1ccccc1,8.37%
2,CCc1ccc(OCC(=O)NNC(=O)c2cc(S(=O)(=O)N(C)C)ccc2N2CCCC2)cc1,-23.4%
3,Cc1cc(Cl)ccc1OCC(=O)N/N=C/c1ccncc1,-14.9%
4,O=C(NCc1ccccn1)c1ccc(NS(=O)(=O)c2cccc(Cl)c2)cc1,7.73%
5,COc1ccc(/C=C/CN2CCCC(CCC(=O)NCc3ccc(F)c(F)c3)C2)cc1 (stereo not shown),-72.8%
6,CCC(C)c1ccccc1NC(=O)CN1CCN(C/C=C/c2ccccc2)CC1 (stereo not shown),-60.4%
7,Cc1ccc2nc(N3C(=O)C(O)=C(C(=O)c4ccco4)C3c3ccc(C)o3)sc2c1.O=C(O)C(=O)O (stereo not shown),1.65%
8,CCN=C1SC(C(N)=O)CC(=O)N1CC (stereo not shown),12.9%
9,NC(=O)c1cc([N+](=O)[O-])c(Cl)cc1NCc1cccnc1,-8.53%
10,CCCCn1c(CCCNC(=O)c2ccco2)nc2ccccc21,-40.5%
11,O=C(Cc1ccccc1[N+](=O)[O-])Nc1ccc2c(c1)OCO2,-40.1%
12,COc1cc2c(cc1OC)C(C)N(C(=O)C1COc3ccccc3O1)CC2 (stereo not shown),-35.3%
13,O=C(CCl)NCCN1C(=O)S/C(=C\c2cccnc2)C1=O,26.1%
14,COc1ccc2sc(N(CCCN(C)C)C(=O)c3ccc(S(=O)(=O)N4CCCc5ccccc54)cc3)nc2c1.Cl,-14.4%
15,COC(=O)c1ccccc1S(=O)(=O)N1CCC(C(=O)OC(C)C(=O)Nc2ccccc2OC)CC1 (stereo not shown),-51.3%
16,CCCCn1c(SCc2cccc([N+](=O)[O-])c2)nc2ccsc2c1=O,10%
17,Cc1sc(/C=C2\C(=O)ON=C2c2ccccc2)cc1Br,14.8%
18,COc1ccc(S(N)(=O)=O)cc1C(=O)NCCCN1CCN(c2ccc(C)cc2)CC1,-50.7%
19,Cc1sc2nc(SCC(=O)NCc3ccco3)n(Cc3ccccc3)c(=O)c2c1C,-3.84%
20,Cc1ccc(SC[C@H](C)CN2CC[C@H](NC(=O)OCc3ccccc3)CCC2=O)cc1,-41.6%
21,CC1CCN(CC(=O)c2cccc(C(F)(F)F)c2)CC1.O=C(O)C(=O)O,7.63%
22,O=C(CSc1nnc2n1CCCN2)c1ccc([N+](=O)[O-])cc1,-49.8%

row,Compound,"hERG current change (%, negative = inhibition) at 10uM"
1,O=C(C1COc2ccccc2O1)N1CCN(c2ccccc2O)CC1 (stereo not shown),-12.5%
2,O=[N+]([O-])c1ccc(C[n+]2c(-c3ccccc3)cc(-c3ccccc3)cc2-c2ccccc2)cc1.[O-][Cl+3]([O-])([O-])[O-],-25.8%
3,CCc1cccc2c(C(=S)N3CCCC3)c[nH]c12,8.97%
4,CC(=O)N1CCc2c(sc3c2c(=O)n(Cc2ccccc2)c(=O)n3CC(=O)NCC2CCCO2)C1 (stereo not shown),-21.6%
5,O=C([O-])c1ccccc1-[n+]1c(-c2ccccc2)cc(-c2ccccc2)cc1-c1ccccc1,-3.82%
6,Cc1ccc(NC(=O)CN(C)C(=O)c2ccc3[nH]c4c(c3c2)CC(C)CC4)cc1 (stereo not shown),8.58%
7,CCOC(=O)c1sc(=NC(=O)c2cccc(C)c2)n(C)c1C,8.38%
8,CCN1CCN(CCCNC(=O)c2ccc(NC(=O)C3=CSCCO3)cc2)CC1,19.9%
9,Cc1onc(-c2ccccc2)c1C(=O)N1CCN(S(=O)(=O)c2ccccc2Br)CC1,-1.99%
10,CCOc1ccccc1C(=O)Nc1cc(C)ccc1NC(=O)c1ccco1,-75.3%
11,Cc1ccc(NC(=O)CNC(=O)c2ccco2)nc1,17.3%
12,CC1CCN(CCCNC(=O)C2CCC(CNS(=O)(=O)c3ccccc3)CC2)CC1 (stereo not shown),5.02%
13,COc1ccc(C2=CC(=O)CC(c3ccc(F)cc3)C2)cn1 (stereo not shown),-61.1%
14,CC[C@H](C)[C@H](NC(N)=O)C(=O)NCCc1ccc(OC)c(OC)c1,20.1%
15,CCCNC(=O)c1onc(CSc2ccc(Cl)cc2)c1C(=O)NCCOC,-19.7%
16,COCCN(C(=S)Nc1cc(C)cc(C)c1)C(C)c1cccnc1 (stereo not shown),-58.4%
17,CCC(CC)C(=O)Nc1nnc(S(=O)(=O)N2CCCCCC2)s1,1.54%
18,COc1ccc(N2CCN(C(=O)COC(=O)Cc3ccc(F)cc3)CC2)cc1,-20%
19,C=CCn1c(COc2ccccc2)nnc1SCc1ccc(C#N)cc1,-68.2%
20,Cc1[nH]n(-c2ccccc2)c(=O)c1-c1ccc(Cl)cc1,9.3%
21,COc1ccc(OCC(=O)NCc2ccc(Cl)cc2)cc1,1.55%
22,O=C(CN1C(=O)COc2ccccc21)NCCN1CCCC1,13.6%

row,Compound,"hERG current change (%, negative = inhibition) at 10uM"
1,Cc1cc(SCC(=O)NN=C2CCN(C(C)C)CC2)c(C)cc1Br,-69.4%
2,CCOC(=O)N1CCC(NC(=O)CS(=O)(=O)Cc2nc(-c3cccc(Cl)c3)oc2C)CC1,-18.3%
3,CN(CC1CCN(CCc2cccc(C(F)(F)F)c2)CC1)C(=O)c1ccc(F)cc1,-70.8%
4,CN(C)CCCOc1ccc(Cl)cc1Br.O=C(O)C(=O)O,-69.3%
5,COC(=O)c1ccc(CN2CCN(Cc3ccccc3)C(CCO)C2)cc1 (stereo not shown),-16.5%
6,CO/N=C/c1ccc(N2CCN(C(=O)c3ccc(Cl)cc3Cl)CC2)c([N+](=O)[O-])c1,-53.1%
7,CCCOc1ccc(N2C(=O)CC(NCCNc3ccc(S(=O)(=O)CC)cc3)C2=O)cc1 (stereo not shown),-59.9%
8,Cc1cc(Cl)c(S(=O)(=O)N2CCCCCC2)cc1OCC(=O)NC1CCCCC1,-18.6%
9,CCCOc1ccc(N2C(=O)CC(N3CCN(c4nc5ccccc5s4)CC3)C2=O)cc1 (stereo not shown),8.46%
10,OCC1(CCc2ccccc2)CCN(Cc2c(F)ccc(F)c2F)CC1,-36.9%
11,CCOC(=O)C1(CC2CCCCO2)CCN(Cc2cn[nH]c2-c2cccc(F)c2)CC1 (stereo not shown),-53.9%
12,CSc1ccccc1OCc1cc(C(=O)NCc2csc(C(C)C)n2)no1,-9.57%
13,Cc1ccn2c(Nc3ccc4c(c3)OCO4)c(-c3ccccn3)nc2c1,-67.4%
14,COc1ccc(NC(=O)c2ccc(Cl)nc2)cc1S(=O)(=O)N1CCOCC1,-10.5%
15,O=C(CN(Cc1ccccc1)C(=O)c1csnn1)NCc1ccccc1,8.5%
16,COc1cccc(CN2CCN(C(=O)Nc3ccc([N+](=O)[O-])cc3)CC2)c1,-57.2%
17,CCC(C(=O)NCCCN(CC)Cc1ccccc1)n1nc(C)c2sc3ccccc3c2c1=O (stereo not shown),-68.1%
18,COc1ccc(CCN2CC(C(=O)NCCc3ccc(F)cc3)CCC2=O)cc1 (stereo not shown),-22%
19,COCCNC(=O)CN1N=C(c2ccc(C)cc2)CCC1=O,-47.9%
